Hits are enriched below; roughly 7.2% of the tested compounds scored in any of these assays.
SUMO Mot1 rescue – yeast Mot1-301 growth rescue at high temperature, primary screen, SUMOylation pathway inhibitor project, S. cerevisiae, ATP luminescence, 38.5C. S. cerevisiae Mot1-301 growth rescue; percent above DMSO median, 100 means doubled. growth rescue, % at 18.8 µM. 320,000 tested, 1% active;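 active means every valid replicate shows activation above 250% relative to neutral control wells; inactive means the rest, any valid replicate at or below 250%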
ALR inh – inhibitors of human ALR sulfhydryl oxidase, primary screen, biochemical, H2O2 detection, HRP-luminol luminescence, single point | FAD-linked sulfhydryl oxidase ALR (Homo sapiens), P55789 | purified ALR, DTT oxidation | inhibition, % (test concentration not listed) | 290,000 tested, 3.8% active | AID 485317, 2010;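 active means mean replicate inhibition above about 79%, with every replicate also reaching it, limit read from the data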
Efflux pump inh – inhibitors of Candida efflux pumps in yeast, primary screen, S. cerevisiae, Nile Red, multiplex; S. cerevisiae Candida pump triplex; inhibition, % at 10 µM; 330,000 tested, 0.44% active;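 active means plate passing quality check with inhibition over a set limit, or well fluorescence over plate mean plus 4 SD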;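 further: Nile Red retained in pooled yeast measured as flow cytometry median fluorescence; higher means more Nile Red kept so more efflux inhibition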
VLA-4 inh – inhibition in human VLA-4 binding assay, primary screen, VLA-4 allosteric modulator project, MLPCN library, flow cytometry, VLA-4 expressing cells | Integrin alpha-4 (Homo sapiens), P13612 | inhibition, % (about 7 µM as worked out from the volumes in the protocol) | AID 2557, 2010 | ligand binding flow cytometry | 330,000 tested, 0.2% active; in the data active means inhibition above about 50%
A1 inh – caspase 3/7 activation in MEF A1-2A-BIM cells, primary screen, A1 inhibitor project, cell-based, luminescence, HTS. Caspase-Glo 3/7 luminescence, 3 h; percent of clofoctol response, vehicle zero. caspase activation, % (test concentration not listed). 330,000 tested, 0.066% active. AID 2462, 2010;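 active means over half of replicate activation scores above 10%, or exactly half above 10 with the replicate mean above 10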
AHR activator – AHR activators, primary screen, cell-based, luminescence, luciferase reporter, human; Aryl hydrocarbon receptor (Homo sapiens), P35869; AHR-responsive luciferase reporter cells; activation, % at 5 µM; 320,000 tested, 2.5% active; in the data active means activation above about 47%
Of the large screens only hits and unclear results are named; the others gave an inactive call.

CSc1nc(C)cc(SCC(=O)N/N=C/c2ccccc2)n1	AHR activator 71.4
Cc1cccc(Nc2nc(N)c(C#N)c(CC#N)c2C#N)c1	AHR activator 50
Nc1cc(=O)[nH]c(SCC(=O)c2ccc(F)cc2)n1	ALR inh 98
O=C1N/C(=C/c2cccs2)C(=O)N1Cc1ccc(Br)cc1	none
Cc1ccc(Nc2nc(-c3ccccc3)cs2)nc1	none (no result: AHR activator)
CCCCN(Cc1ccccc1)C(=O)C1CCCN(S(=O)(=O)c2cnc[nH]2)C1 (centres undefined)	none
CCCN(CCC)S(=O)(=O)c1ccc(C(=O)Nc2cc3oc4ccccc4c3cc2OC)cc1	none
O=S(=O)(NN1CCOCC1)c1ccc(Br)cc1	none
N#Cc1c(Cl)nsc1NCCN1CCOCC1	none
CCCn1nc(NC(=O)c2cccs2)c2cc3cc(C)ccc3nc21	none (no result: ALR inh)
CCOC(=O)C1=C(C)NC(C)=C(C(=O)OCC)C1C(=O)OCC(=O)N(C)C	none (no result: ALR inh)
C#CCn1c(=NC(=O)CSCC(=O)N2CCOCC2)sc2ccccc21	ALR inh 95.7
CCOc1cccc(/C=C/c2ccc3cccc(O)c3n2)c1OC	AHR activator 76
CC(C)(C)Nc1nc2nonc2nc1NC(C)(C)C	none (no result: ALR inh)
COc1cc(/C=N/NC(=O)c2ccc(-n3cccc3)cc2)ccc1O	ALR inh 99
COc1cc(/C=N/NC(=O)c2nc3ccccn3c2C)cc(OC)c1O	ALR inh 99
Cc1ccc(S(=O)(=O)Nc2cc(Cl)c(O)cc2C)cc1	none (no result: ALR inh)
CSc1nc(O)c(/C=C2\C=Nc3ccccc32)[nH]1	AHR activator 76
COC(=O)C1CCN(C(=O)C2CCC(=O)N(CCc3cccc(F)c3)C2)CC1 (centres undefined)	none
COc1ccc(N2CCN(C(=O)CS(=O)Cc3nc(-c4ccc(OC)c(OC)c4)oc3C)CC2)cc1 (centres undefined)	none
O=C(Nc1ccc(Br)cc1)C(c1ccccc1)c1ccccc1	SUMO Mot1 rescue 801.3
c1ccc(COc2ccc(OCCn3cncn3)cc2)cc1	SUMO Mot1 rescue 252
CCOc1ccccc1NC(C)C(=O)NC(=O)NC1CCCCC1 (centres undefined)	ALR inh 87.8
COc1cc(OC)cc(-c2nc(-c3ccc(Br)cc3)no2)c1	none
CCn1c(-c2cc3ccccc3cc2O)n[nH]c1=S	ALR inh 98.7
Cc1[nH]nc2c1C(c1cccs1)C1=C(CCCC1=O)N2 (centres undefined)	none
COCCOC(=O)CSc1ncccc1-c1nc2cc(C)c(C)cc2[nH]1	ALR inh 98
Cc1sc(NC(=O)c2ccco2)c(C(c2cccnc2)N2CCN(c3ccc(F)cc3)CC2)c1C (centres undefined)	none
COc1ccc(-c2nnn(CCc3nn[nH]n3)n2)cc1	none
Cc1ccc2[nH]c(C(=O)O)c(NC(=O)CN3CCN(c4cccc(C)c4C)CC3)c2c1	ALR inh 94
Fc1ccc(C(c2nnnn2C2CCCC2)N2CCc3ccccc32)cc1 (centres undefined)	ALR inh 91.5
Cc1ccc2ncnc(-c3ccccc3)c2c1	A1 inh inconclusive
CCNc1ccc(C(=O)O)cc1N	ALR inh 98.1
O=C1CCCN1CCCNC(=S)Nc1ccc(Nc2ccccc2)cc1	ALR inh 99.4
CCN(CCNS(=O)(=O)c1ccc2[nH]c(=O)sc2c1)c1ccccc1	ALR inh 98.2
Cc1ccc(C(=O)Oc2ccccc2N2C(=O)C3CCCCC3C2=O)cc1 (centres undefined)	none
CCOc1cc(/C=N/NC(=O)C(C)Sc2ccccc2)ccc1O (centres undefined)	ALR inh 99 (no result: SUMO Mot1 rescue)
CSc1nnc(NC(=O)c2cc(=O)c3cc(C)cc(C)c3o2)s1	none
Cc1ccccc1/C=N/n1c(-c2ccccn2)n[nH]c1=S	none (no result: ALR inh)
CCc1c(C)nc(SCC(=O)c2cccs2)c(C#N)c1C	AHR activator 94
Cc1ccc(C)c(NC(=S)NNC(=O)c2csc(C(C)C)c2)c1	none
COc1ccc(-c2csc(/C(C#N)=C(\O)CSc3nccn3C)n2)cc1OC	ALR inh 86.3
CC1SC(c2ccccc2)N(CC(O)c2ccc([N+](=O)[O-])cc2)C1=O (centres undefined)	none (no result: ALR inh)
COC(=O)CSc1nc2sc3c(c2c(=O)n1-c1ccccc1)CCN(C)C3	ALR inh 100
CCN(CC)c1ccc(/C=C2/C(=O)c3ccc(C(=O)O)cc3C2=O)cc1	ALR inh 98
CC1=NN(c2ccc(Cl)cc2)C(=O)C1C(c1cccc(O)c1)c1c(C)[nH]n(-c2ccc(Cl)cc2)c1=O (centres undefined)	AHR activator 66.7
Cc1c(C(=O)Nc2cnccn2)oc2ccccc12	AHR activator 93
CCN(CC)c1ccc(N=CN2CCOCC2)cc1	ALR inh 98.4
COc1cc(-n2c(C)nc3cccnc32)c(Cl)cc1C(=O)O	none
Cc1ccc(-n2c(C)nnc2SC(C)C(=O)N2CCCC2)cc1 (centres undefined)	SUMO Mot1 rescue 285
Cc1cccc(CSc2nn3c(=O)c(C)nnc3s2)c1	ALR inh 98.7
COc1ccccc1CNc1ncc(-c2ccc(F)cc2)n1C	ALR inh 98, AHR activator 73
Cc1ccc(NC2CCCN(C(=O)c3cn4cccc(C)c4n3)C2)cc1C (centres undefined)	ALR inh 99 (no result: AHR activator)
CCOCCCN(Cc1ccco1)C(=O)c1cc2c(=O)[nH]c3ccc(C)cc3c2s1	none (no result: A1 inh)
Cc1cc(OCC(=O)Nn2cnnc2)c(C)cc1Br	none (no result: SUMO Mot1 rescue)
Cc1[nH]n(C)c(=O)c1C(=O)c1c(-c2ccccc2Cl)noc1C	ALR inh 85
Cc1cccc(C)c1NC(=O)c1c[nH]c2ccccc12	AHR activator 55 (no result: ALR inh)
COc1ccc(-c2nc3ccccn3c2/N=C/c2ccc(OC)c(OC)c2)cc1O	none (no result: ALR inh)
CCc1ccc(NC(=O)c2cnc3scc(C)n3c2=O)cc1	AHR activator 63 (no result: ALR inh)
Cc1nc(NC(=O)/C=C/c2ccc(C(C)(C)C)cc2)sc1C(=O)N(C)C	none (no result: ALR inh)
NC(=O)NC(=O)COC(=O)CNS(=O)(=O)c1ccc(F)c(F)c1F	none (no result: ALR inh)
Nc1cccc(-c2cn3cc(C(F)(F)F)cc(Cl)c3n2)c1	ALR inh 98.9, AHR activator 63.3
Cc1ccc(C(=O)N/N=c2\oc3ccccc3cc2C(N)=O)cc1	none (no result: ALR inh)
Cc1ccc(S(=O)(=O)N2CCN(C3CC(=O)N(c4ccc(F)cc4)C3=O)CC2)cc1C (centres undefined)	none
O=C(c1cccc(S(=O)(=O)Nc2ccc(F)cc2)c1)N1CCC1	none
Cc1c(-c2ccccc2)sc2nc[nH]c(=S)c12	none
Cc1ccccc1CN1C2=NCCN2c2ccccc21	ALR inh 98.8
COc1ccc(N2CCN(C(=O)c3nc4nc(C)cc(C)n4n3)CC2)cc1	none

Bioassay records deposited in PubChem BioAssay by several laboratories.
